Some compounds were tested as several samples or in several runs, with calls that do not always agree. Calls of active or inactive are those of the source. The calls were made as follows: active = hit-call score of the fitted dose curve at least 0.9, where 1 is the maximum; inactive = score below 0.9.
How the values were obtained:
[1] = biological target: Nuclear respiratory factor 1 (Homo sapiens) (UniProt Q16656); test: ATG_NRF1_CIS: Attagene CIS-FACTORIAL HepG2 Assay for human Nuclear Respiratory Factor 1 (NRF1) Orphan Gene (AID 2282987); conditions: HepG2 NRF1 cis-element reporter, Attagene multiplex; actives raise or lower the signal
In short: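 Reporter mRNA induction or loss in HepG2 cells after 24 h dosing; cis-regulated reporter constructs report endogenous transcription-factor activity. Quantified by RT-PCR/capillary electrophoresis fluorescence, DMSO-referenced.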

[2] = ATG_NFI_CIS: Attagene CIS-FACTORIAL HepG2 Assay for human Nuclear Factor I (NFI) (AID 2282989); conditions: HepG2 cis-regulatory reporter, NFI response element transcription; actives raise or lower the signal
In short: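 Transient MRTU transfection of HepG2 → 24 h chemical dosing → total RNA, oligo(dT) RT → PCR, 6-FAM primer extension, HpaI cut → capillary electrophoresis. Endpoint fitted bidirectionally relative to DMSO.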

[3] = biological target: Myc proto-oncogene protein (Homo sapiens) (UniProt P01106); test: ATG_Myc_CIS: Attagene CIS-FACTORIAL HepG2 Assay for human Myelocytomatosis (Myc) Proto-Oncogene Transcription Factor (AID 2282990); conditions: HepG2, Attagene cis-reporter transcription factor activity; actives raise or lower the signal
In short: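 HepG2 cells transiently transfected with multiple cis-promoter-driven reporter transcription units, so endogenous TF activity is read. After 24 h compound exposure, reporter mRNA was quantified by RT-PCR, 6-FAM labelling, HpaI digestion and capillary electrophoresis; bidirectional fit versus DMSO.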

[4] = ATG_NF_kB_CIS: Attagene CIS-FACTORIAL HepG2 Assay for human Nuclear Factor Kappa B (NF-kB) (AID 2282991); conditions: HepG2 Attagene cis-factorial NF-kB reporter mRNA; actives raise or lower the signal
In short: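 DMSO served as negative control and baseline for bidirectional curve fitting. Transiently transfected HepG2 cells were dosed for 24 h, then reporter transcripts were measured by RT-PCR with capillary electrophoresis detection.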

[5] = ATG_NRF2_ARE_CIS: Attagene CIS-FACTORIAL HepG2 Assay for human Nuclear Factor Erythroid 2 Related Factor 2 (NFR2) response to Antioxidant Response Elements (ARE) (AID 2282992); conditions: HepG2 Attagene ARE/NRF2 reporter, transcription factor activity; actives raise or lower the signal;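 as to AC50: reporter mRNA level measured by RT-PCR and capillary electrophoresis fluorescence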
In short: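 Fluorescence intensity of reporter-specific cDNA fragments, separated by capillary electrophoresis, reflects mRNA induction in transfected HepG2 cells at 24 h. Activity is fitted bidirectionally, DMSO serving as baseline.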

[6] = ATG_Oct_MLP_CIS: Attagene CIS-FACTORIAL HepG2 Assay for human Octamer-Binding Transcription Factor (Oct) (AID 2282993); conditions: HepG2 Attagene cis-factorial Oct reporter, mRNA; actives raise or lower the signal
In short: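 Transient MRTU transfection of HepG2 → 24 h compound treatment → RNA isolation, reverse transcription, PCR → 6-FAM primer extension, HpaI digest → capillary electrophoresis. Activity fitted both directions against DMSO.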

[7] = biological target: Cellular tumor antigen p53 (Homo sapiens) (UniProt P04637); test: ATG_p53_CIS: Attagene CIS-FACTORIAL HepG2 Assay for human p53 Transcription Factor (AID 2282994); conditions: HepG2 p53 cis-element reporter, Attagene mRNA; actives raise or lower the signal
In short: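 Transiently transfected HepG2 (multiple cis reporter transcription units); exposure 24 h; reporter RNA via RT-PCR, 6-FAM extension, 2 h HpaI digest at 37 C, CE detection; DMSO baseline.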

[8] = BSK_3C_TissueFactor: BioMAP Diversity Plus: 3C Assay for Tissue Factor Biomarker Activity (AID 2282997); conditions: BioMAP 3C HUVEC, tissue factor biomarker readout; actives raise or lower the signal
In short: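 Cells used were primary human umbilical vein endothelial cells. They were dosed with chemical, and after 24 h Tissue Factor was quantified by ELISA. Curves were fitted bidirectionally with DMSO as baseline.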

[9] = BSK_3C_uPAR: BioMAP Diversity Plus: 3C Assay for Urokinase-type plasminogen activator receptor (uPAR) Biomarker Activity (AID 2282998); conditions: BioMAP 3C HUVEC, uPAR biomarker ELISA; actives raise or lower the signal
In short: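 ELISA readout of uPAR on human vascular endothelium (umbilical vein primary cells), taken 24 h after chemical dosing. Increases and decreases are both fitted relative to DMSO vehicle.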

[10] = BSK_3C_VCAM1: BioMAP Diversity Plus: 3C Assay for Vascular cell adhesion molecule 1 (VCAM1) Biomarker Activity (AID 2282999); conditions: BioMAP 3C HUVEC, VCAM1 ELISA, cytokine-stimulated; actives raise or lower the signal
In short: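 Vascular primary endothelium (human umbilical vein) was exposed to chemicals and assayed 24 h later. VCAM-1 levels came from ELISA, with DMSO serving as baseline for bidirectional fitting.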

Measured: AC50

Sequence of Cellular tumor antigen p53 (Homo sapiens) (P04637 whole entry, looked up): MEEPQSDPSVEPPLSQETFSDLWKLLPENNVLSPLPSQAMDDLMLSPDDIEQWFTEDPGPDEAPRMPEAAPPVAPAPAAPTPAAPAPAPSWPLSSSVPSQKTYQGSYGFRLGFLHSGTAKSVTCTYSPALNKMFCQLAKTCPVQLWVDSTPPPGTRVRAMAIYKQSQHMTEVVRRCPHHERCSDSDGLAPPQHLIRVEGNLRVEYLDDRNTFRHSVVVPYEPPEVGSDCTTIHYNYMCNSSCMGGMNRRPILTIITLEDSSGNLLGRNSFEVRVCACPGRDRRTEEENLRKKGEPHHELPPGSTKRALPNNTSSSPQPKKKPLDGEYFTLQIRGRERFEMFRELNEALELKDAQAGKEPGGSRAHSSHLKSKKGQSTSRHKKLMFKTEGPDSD
Sequence of Myc proto-oncogene protein (Homo sapiens) (P01106 whole entry, looked up): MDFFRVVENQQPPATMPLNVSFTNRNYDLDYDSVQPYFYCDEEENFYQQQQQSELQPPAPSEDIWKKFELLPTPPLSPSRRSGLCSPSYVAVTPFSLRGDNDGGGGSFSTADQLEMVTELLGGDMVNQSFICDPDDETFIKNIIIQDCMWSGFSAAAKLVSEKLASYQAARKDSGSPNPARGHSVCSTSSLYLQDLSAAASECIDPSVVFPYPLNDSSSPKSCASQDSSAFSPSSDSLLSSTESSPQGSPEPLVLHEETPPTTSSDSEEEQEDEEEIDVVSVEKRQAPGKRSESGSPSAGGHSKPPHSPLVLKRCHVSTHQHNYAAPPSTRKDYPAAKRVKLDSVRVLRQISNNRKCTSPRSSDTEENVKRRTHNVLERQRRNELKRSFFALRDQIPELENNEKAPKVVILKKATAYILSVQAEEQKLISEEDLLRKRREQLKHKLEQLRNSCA
Sequence of Nuclear respiratory factor 1 (Homo sapiens) (Q16656 whole entry, looked up): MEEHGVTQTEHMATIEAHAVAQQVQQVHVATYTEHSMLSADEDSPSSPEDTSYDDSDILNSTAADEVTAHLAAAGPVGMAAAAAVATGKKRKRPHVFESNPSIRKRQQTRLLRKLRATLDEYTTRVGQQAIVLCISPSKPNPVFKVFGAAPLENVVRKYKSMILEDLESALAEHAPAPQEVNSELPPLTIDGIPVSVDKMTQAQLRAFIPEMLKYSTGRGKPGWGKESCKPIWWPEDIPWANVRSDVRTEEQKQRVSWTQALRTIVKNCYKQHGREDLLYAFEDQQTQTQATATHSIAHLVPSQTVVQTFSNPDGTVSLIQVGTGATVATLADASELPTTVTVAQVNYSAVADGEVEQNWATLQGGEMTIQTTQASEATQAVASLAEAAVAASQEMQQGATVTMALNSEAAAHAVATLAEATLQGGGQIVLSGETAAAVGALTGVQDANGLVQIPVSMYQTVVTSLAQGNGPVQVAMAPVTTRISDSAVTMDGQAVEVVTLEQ

C=CC(=O)OCCCCCCCCCC
active: [5] 94.5 µM
not listed: [8] | [9] | [10]
inactive: all other assays above

C[Si]1(C)O[Si](C)(C)O[Si](C)(C)O[Si](C)(C)O[Si](C)(C)O1
not listed: [8] | [9] | [10]
inactive: all other assays above

CCOC(=O)c1ccccc1C
not listed: [8] | [9] | [10]
inactive: all other assays above

CCC[Si](OC)(OC)OC
inactive: [1] | [2] | [3] | [4] | [5] | [6]

C=CC(C)(O)CC/C=C(\C)CC (stereo unspecified)
not listed: [8] | [9] | [10]
inactive: all other assays above

CCCC=C(C=O)CC
inactive: [1] | [2] | [3] | [4] | [5] | [6]

CCCCCCO
inactive: [1] | [2] | [3] | [4] | [5] | [6]

Cc1cc(=O)[nH]c(=O)[nH]1
not listed: [8] | [9] | [10]
inactive: all other assays above

CCOC(=O)[C@H](O)[C@@H](O)C(=O)OCC
not listed: [8] | [9] | [10]
inactive: all other assays above

O=C(O)/C=C/c1ccccc1
not listed: [8] | [9] | [10]
inactive: all other assays above

CC(=O)CC(=O)Nc1ccccc1C
not listed: [8] | [9] | [10]
inactive: all other assays above

CCCCCCCOC(=O)c1ccc(O)cc1
inactive: [1] | [2] | [3] | [4] | [7]
active: [5] 39.4 µM | [6] 46 µM

CCOC(=O)/C=C\C(=O)OCC
active: [5] 11.4 µM
inactive: all other assays above

CC1=CP(=O)(c2ccccc2)CC1 (stereo unspecified)
not listed: [8] | [9] | [10]
inactive: all other assays above

CC(C)c1ccc(O)c(C(C)C)c1
active: [5] 24.6 µM
not listed: [8] | [9] | [10]
inactive: all other assays above

C[N+](C)(C)CCCNS(=O)(=O)C(F)(F)C(F)(F)C(F)(F)C(F)(F)C(F)(F)C(F)(F)C(F)(F)C(F)(F)F
inactive: [1] | [2] | [3] | [4] | [5] | [6] | [7] | [8] | [9] | [10]
active: [8] 41.3 µM | [9] 20.7 µM

O=S(=O)(O)c1ccc(Nc2nc(Nc3ccc(C=Cc4ccc(Nc5nc(Nc6ccc(S(=O)(=O)O)cc6)nc(N(CCO)CCO)n5)cc4S(=O)(=O)O)c(S(=O)(=O)O)c3)nc(N(CCO)CCO)n2)cc1
not listed: [8] | [9] | [10]
inactive: all other assays above

Cc1noc(NS(=O)(=O)c2ccc(N)cc2)c1C
not listed: [8] | [9] | [10]
inactive: all other assays above

C=C(C)C(=O)OCC(O)COc1ccc(C(C)(C)c2ccc(OCC(O)COC(=O)C(=C)C)cc2)cc1 (stereo unspecified)
active: [1] 130 µM | [5] 26.5 µM | [6] 17.8 µM
inactive: [2] | [3] | [4] | [7]

Cc1cc(C)c(C=O)c(C)c1
not listed: [8] | [9] | [10]
inactive: all other assays above

CN1CCN(C)CC1
not listed: [8] | [9] | [10]
inactive: all other assays above

O=C(O)C(F)(F)C(F)(F)C(F)(F)C(F)(F)C(=O)O
inactive: all assays above

CCCC(CC)c1ccccc1 (stereo unspecified)
inactive: [3] | [4] | [6] | [7]
active: [1] 158 µM | [2] 181 µM | [5] 165 µM

CO[Si](CCCS)(OC)OC
not listed: [8] | [9] | [10]
inactive: all other assays above

CCCCCCCCCC(C)=O
not listed: [8] | [9] | [10]
inactive: all other assays above

NC(=O)Nc1ccccc1
not listed: [8] | [9] | [10]
inactive: all other assays above

C/C=C/C=C/CCCCCCCO
active: [5] 45.6 µM
not listed: [8] | [9] | [10]
inactive: all other assays above

CO[Si](C)(C)OC
active: [3] 158 µM
not listed: [8] | [9] | [10]
inactive: all other assays above

CC(C)(c1ccccc1)c1ccc(Nc2ccc(C(C)(C)c3ccccc3)cc2)cc1
not listed: [8] | [9] | [10]
inactive: all other assays above
